Screening results as filed in PubChem.
Rows were chosen to be rich in hits. Some 2.7% of all compounds tested hit in one or more screens of this group.
Nrf2 activator = activators of Nrf2 (ARE) signaling | AREc32 ARE-luciferase reporter (MCF7-derived line), luminescence, 24 h | Potency, µM (doses to about 46.1 µM), inactives show at the top dose activation, usual class: activators | hit rate 0.31% among 410,000 | AID 624171; also: potency is read from the fitted curve at half-maximal effect; % of control where 0% means no effect; nearly all actives have a fitted effect of over 65% in size
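ARE-driven firefly luciferase activity in AREc32 cells measured after a 24 hr compound exposure at 37 deg C, using Steady-Glo reagent and a 30 min room-temperature hold.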
A549 tox = counter-screen for Nrf2 inhibitors: cytotoxicity in A549 cells. AID 504648. hit rate 0.16% among 390,000. A549 ARE-Fluc cells, CellTiter-Fluor viability, 18-24 h. Potency, µM (doses to about 46 µM), without a hit: at the top dose activity change, negative = cytotoxicity, actives largely listed as inhibitors; also: potency is read from the fitted curve at half-maximal effect; % is scaled to controls: 0 for no effect and ±100 for the full control effect
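Cytotoxicity counterscreen: CellTiter-Fluor fluorescence was measured in A549 ARE_Fluc cells after 18-24 h of compound exposure in a concentration series. The subsequent BugLite luminescent read reports ARE-luciferase activity.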
LDHA inh = blocks human lactate dehydrogenase A; purified LDHA, NADH/diaphorase-resazurin fluorescence; active compounds read low; hit rate 0.15% among 480,000; activity change, % (values are at about 110 or 230 µM); in the data active = activity change below about -30%; inconclusive = mostly about -25% to -30%;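 also: plate controls were DMSO wells for no effect and wells without enzyme for full effect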
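Enzyme activity of human lactate dehydrogenase 5 (2 nM; 0.06 mM NADH, 0.2 mM pyruvate, 5 min, RT) is measured via a resazurin/diaphorase fluorescence readout of residual NADH.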
Nrf2 inh = blocks Nrf2 signaling. A549 ARE-Fluc reporter, luciferase luminescence, 18-24 h. Potency, µM (doses to about 46 µM), inactives show at the highest dose activity change, negative = inhibition, hits mostly inhibitors. hit rate 2.1% among 360,000. AID 504444; also: potency is read from the fitted curve at half-maximal effect; % is scaled to controls: 0 for no effect and ±100 for the full control effect; nearly all actives have a fitted effect of over 60% in size
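Nrf2 activity is the BugLite luminescence, read 15 min after reagent at room temperature, following CellTiter-Fluor cytotoxicity readout (30 min, 37C). Compound titrations were applied for 18-24 h to 5000 A549 ARE_Fluc cells/well in 5% FBS OPTI-MEM.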
mIDH1 inhibitor = inhibitors of human mutant IDH1 R132H; O75874; IDH1-R132H enzyme, NADPH consumption, diaphorase/resazurin fluorescence; Potency, µM (highest dose often 76.6 µM), inactives show at the highest dose activity change, negative = inhibition, actives largely listed as inhibitors; hit rate 0.093% among 390,000; also: potency is read from the fitted curve at half-maximal effect; % is scaled to controls: 0 for no effect and ±100 for the full control effect; nearly all actives have a fitted effect of over 65% in size
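IDH1-R132H (0.5 ug/mL) preincubated 30 min with compound, then NADPH (0.016 mM) and alpha-KG (2 mM) added; 80 min at RT, pH 7.5. Remaining NADPH coupled via diaphorase/resazurin to fluorescence (540/590 nm); concentration-response curves normalized to no-enzyme control.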
12-LOX inh = blocks human arachidonate 12S-lipoxygenase; AID 1671190; Potency, µM (series often up to 108 µM), without a hit: at the top dose activity change, negative = inhibition, most hits filed as inhibitors; hit rate 1.1% among 580,000; P18054; purified 12hLO, xylenol orange hydroperoxide absorbance; also: potency is read from the fitted curve at half-maximal effect; % is scaled to controls: 0 for no effect and ±100 for the full control effect
Target sequence (P18054 whole entry, looked up): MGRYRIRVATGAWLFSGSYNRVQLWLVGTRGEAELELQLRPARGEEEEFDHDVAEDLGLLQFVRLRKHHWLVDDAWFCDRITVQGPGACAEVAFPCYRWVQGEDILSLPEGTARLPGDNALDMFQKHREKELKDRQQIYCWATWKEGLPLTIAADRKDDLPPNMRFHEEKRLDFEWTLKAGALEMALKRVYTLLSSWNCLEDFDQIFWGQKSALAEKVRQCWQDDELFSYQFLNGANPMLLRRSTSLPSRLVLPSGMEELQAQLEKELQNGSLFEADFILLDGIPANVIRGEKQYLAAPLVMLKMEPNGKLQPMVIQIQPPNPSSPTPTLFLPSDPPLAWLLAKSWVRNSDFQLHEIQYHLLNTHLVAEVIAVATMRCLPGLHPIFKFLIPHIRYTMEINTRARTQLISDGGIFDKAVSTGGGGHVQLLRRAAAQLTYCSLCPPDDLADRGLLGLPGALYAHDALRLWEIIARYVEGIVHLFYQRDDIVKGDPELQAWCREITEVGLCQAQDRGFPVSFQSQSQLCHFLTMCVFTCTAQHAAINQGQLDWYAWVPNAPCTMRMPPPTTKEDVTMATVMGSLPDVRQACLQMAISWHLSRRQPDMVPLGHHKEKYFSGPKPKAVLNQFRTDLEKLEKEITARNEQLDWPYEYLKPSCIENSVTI
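Purified human 12hLO at 150 nM in 25 mM Hepes, 0.01% Triton X-100, pH 7.0, preincubated 15 min at room temperature with compound. Reaction started with 40 uM arachidonic acid, 30 min at room temperature. Hydroperoxide measured by Fe-xylenol orange, 573/405 nm absorbance ratio.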
* hit, by the source's call; ? = inconclusive; . = no result shown; [ ] = another dose, or the depositor's remark. Unless noted, calls follow the shape of the dose curve; as a rule, active = well fitted curve in the direction sought with a large enough effect; inconclusive = small, poorly fitted or top-dose-only effect, or another doubt; inactive = no such curve, though single readings can be large; an effect the other way counts as inactive or inconclusive.

SMILES | Nrf2 activator | A549 tox | LDHA inh | Nrf2 inh | mIDH1 inhibitor | 12-LOX inh
O=c1[nH]c(O)c(N=Nc2cc([N+](=O)[O-])ccc2O)c(=O)[nH]1 | 0% | 23µM* | 28 | -1% | 0% | -20%
CCN(CC)CCOC(=O)C(O)(c1ccccc1)c1ccccc1 | 0% | -2% | 3 | 5% | 25% | -18%
CC(C)NC(=O)[C@H]1CN2CCC1C[C@@H]2Cn1cc(CN(C)Cc2ccccc2)nn1 (stereo not given in full) | . | . | . | . | . | -14%[176 µM]
CSc1ccc(CN2CCN(C(=O)Cc3ccccc3)CC2)cc1 | 2% | 1% | -24 | ? | 9% | 26%
C[C@]12CC[C@H](O)CC1=CCC1C2CC[C@@]2(C)C1C[C@@H]1CC(=O)O[C@@H]12 (stereo not given in full) | 0% | 3% | -7 | 18µM* | -4% | 13%
C=CCn1c(C)c(C(=O)OCC)c2cc(O)ccc21 | . | . | 11 | . | . | ?
O=C1Nc2ccccc2CC12CN(CC1CC1)C2 | . | . | . | . | . | 14%[12.5 µM]
C[C@]12CC[C@H]3[C@@H](CCC4=CC(=O)CC[C@@H]43)[C@@H]1CC[C@@H]2O | 9% | 0% | -2 | -13% | -9% | -8%
COCCCNC(=O)c1c(NC(=O)c2ccco2)n(Cc2ccccc2)c2nc3ccccc3nc12 | 16µM* | 3% | 23 | 2% | 0% | 408%
CNC(=O)Oc1cccc(-c2cn3cc(Cl)ccc3n2)c1 | ? | 1% | -9 | ? | 29% | 7%
C[C@]12CC[C@@H]3c4ccc(O)c(O)c4CC[C@H]3[C@@H]1CC[C@@H]2O | ? | -7% | 18 | -3% | 11% | 5µM*
CC(C)(C)c1ccc(CSc2cnn(C(C)(C)C)c(=O)c2Cl)cc1 | 0% | -10% | -9 | 0.15µM* | -4% | 0%
O=C(O)[C@@H]1CCN1 | . | . | . | . | . | 25µM*
O=C(NC1CCCCC1)OC[C@H]1C[C@@H]2CCN1C[C@@H]2c1cc(C2CCCC2)nc(-c2ccncc2)n1 | . | . | . | . | . | 32µM*
CCOc1ccc(Nc2c(S(=O)(=O)c3ccc(C)cc3)cnc3ccccc23)cc1 | 1% | -14% | 0 | 23µM* | 0% | 3%
Cn1nc(C2CCCCC2)cc1[C@H]1CN2CC[C@H]1C[C@@H]2CNC(=O)COc1ccccc1 | . | . | . | . | . | 28%
CC(=O)O[C@H]1C[C@H](O[C@H]2[C@@H](O)C[C@H](O[C@@H]3[C@@H](O)C[C@H](O[C@H]4CC[C@@]5(C)[C@H](CC[C@@H]6[C@H]5C[C@@H](O)[C@]5(C)[C@@H](C7=CC(=O)OC7)CC[C@]65O)C4)O[C@@H]3C)O[C@@H]2C)O[C@H](C)[C@H]1O[C@@H]1O[C@H](CO)[C@@H](O)[C@H](O)[C@@H]1O | . | . | . | . | . | 13%
Cc1cccc(-n2c(O)c(/C=N/Nc3nc4c(c(=O)n(C)c(=O)n4C)n3C)c(=O)[nH]c2=S)c1 | 0% | 3% | 10 | 14% | 9% | 32µM*
CN1C[C@@H]2OCC(=O)N[C@@H]2C1 | . | . | . | . | . | 86%[365 µM]
Cc1ccccc1-n1c(/C=C/c2ccco2)nc2ccccc2c1=O | . | . | 11 | . | . | ?
CC(C)c1ccccc1OCC(=O)N1CCN(Cc2nc(N)c3ccccc3n2)CC1 | . | . | -5 | . | . | 10%
COC(=O)C1=C(c2cccc(OCc3ccccc3)c2)C[C@@H]2CC[C@H]1N2C(=O)NCc1ccc(Cl)cc1 | -1% | -13% | -12 | 23µM* | -12% | -22%
Cc1ccccc1-[n+]1c(-c2ccccc2)cc(-c2ccccc2)cc1-c1ccccc1 | -1% | ? | -4 | 12µM* | -5% | 6%
Cc1ccc(-n2ncc(C(=O)N3CCN(c4ccc(Cl)cc4)CC3)c2C2CCN(C(=O)OC(C)(C)C)CC2)c(C)c1 | 0% | -28% | -5 | 15µM* | -8% | 3%
C[C@@H]1CN([C@H](C)CO)C(=O)c2cc(NC(=O)Nc3ccc(C(F)(F)F)cc3)ccc2O[C@H]1CN(C)S(=O)(=O)c1cccs1 | -1% | -18% | -3 | ? | -17% | ?
SMILES | Nrf2 activator | A549 tox | LDHA inh | Nrf2 inh | mIDH1 inhibitor | 12-LOX inh
COC(=O)C1=C(c2cc3ccccc3s2)C[C@@H]2CC[C@H]1N2C(=O)NCc1ccc(F)cc1 | -1% | -5% | 2 | ? | 4% | -23%
Cc1ccc(NC(=O)C2CCCN(C(=O)c3cnn(-c4ccccc4)c3-n3cccc3)C2)cc1 (stereo not given) | 1% | -6% | -20 | 13µM* | -18% | ?
O=C(CSC1c2ccccc2Oc2ccccc21)Nc1ccc(C(=O)O)cc1 | . | . | 14 | . | . | 10%
CC(C)c1ccc(C(c2c(O)c3ccccc3oc2=O)c2c(O)c3ccccc3oc2=O)cc1 | -1% | . | -6 | . | -12% | 7.1µM*
COC(=O)C1=C(c2ccc(OCc3ccccc3)cc2)C[C@@H]2CC[C@H]1N2C(=O)NCc1ccc(OC)cc1 | 2% | . | 0 | . | -4% | 2%
Cc1nonc1CC(=O)N1C[C@H](O)[C@@H](N2CCC(O)CC2)C1 | . | . | . | . | . | 13µM*
COc1ccc(-[n+]2c(-c3ccccc3)cc(-c3ccc(C)cc3)cc2-c2ccccc2)cc1 | 0% | ? | -6 | 21µM* | -2% | 0%
CC1=CC2OC3CC4OC(=O)C=CC=CC(=O)OCCC(C)C(O)C(=O)OCC2(CC1)C4(C)C31CO1 (stereo not given) | -2% | . | -3 | 0.0046µM* | -1% | 14%
COc1cc2c(cc1OCC1CC1)NC(=O)C21CCN(C(=O)c2cccnc2)CC1 | . | . | . | . | . | -3%[176 µM]
CC(C)(C)c1ccc(-c2cn(C[C@H]3CC4CCN3C[C@@H]4C(=O)N3CCOCC3)nn2)cc1 (stereo not given in full) | . | . | . | . | . | 25%
Nc1ccc(Br)cc1C(=O)c1ccc(Cl)cc1 | . | . | 1 | . | . | ?
C[N+]1(C)C2CCC1CC(OC(=O)c1c[nH]c3ccccc13)C2 (stereo not given) | -1% | -1% | -10 | -5% | 11% | 45µM*
O=C(NCc1ccc(Cl)cc1)C1CCCN(C(=O)c2cnn(-c3ccc(F)cc3)c2-n2cccc2)C1 (stereo not given) | 1% | -11% | -1 | ? | -1% | 0%
O=C(Nc1cccc(F)c1)c1cn(Cc2ccccc2)nc1-c1ccccc1 | . | . | 8 | . | . | 17%
O=c1ccc(-c2ccccc2)c2n1C[C@H]1C[C@@H]2CN(S(=O)(=O)c2cccs2)C1 | . | . | . | . | . | -5%[176 µM]
O=c1oc2ccccc2c(O)c1C(c1ccc([N+](=O)[O-])cc1)c1c(O)c2ccccc2oc1=O | 3% | ? | -67* | ? | ? | 7.9µM*
COc1ccccc1N1CCN(Cc2ccc3c(c2)OCO3)CC1 | -1% | 1% | ? | -12% | -1% | 0.71µM*
CCn1cc2nc(SCc3cccc(C(F)(F)F)c3)n(Cc3ccc(OC)cc3)c(=O)c2n1 | 4% | -20% | -5 | 23µM* | 13% | -17%
CCC(CC)c1cc([C@H]2CN3CC[C@H]2C[C@@H]3CNC(=O)Nc2ccc(OC)cc2)nc(-c2ccncc2)n1 | . | . | . | . | . | 1%
Cc1ccc(Cl)cc1N1CCN(c2ncnc3c2nc2n3CCCC2)CC1 | -1% | -6% | 0 | ? | -1% | 0%
